From PubChem BioAssay
Inconclusive results are not listed. The source made the active and inactive calls. Unless noted, cut-off not given; nearly all actives show AC50 up to about 26 µM.

Assays:
[1] = viability loss in pontine glioma line – cell-based, SU-DIPG-XVII, MIPE5.0, CellTiter-Glo, qHTS, dose response (AID 1347060); settings: CellTiter-Glo ATP luminescence;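 on AC50: cells exposed to compound for 48 hours before viability readout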
[2] = viability loss in pontine glioma line – cell-based, SU-DIPG-IV, MIPE4.0, CellTiter-Glo, qHTS, dose response (AID 1347063; cut-off not given, nearly all actives have AC50 up to about 30 µM;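 further: compound exposure lasted 48 hours before the viability readout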); settings: CellTiter-Glo ATP luminescence
[3] = viability loss in pontine glioma line – cell-based, SU-DIPG-XIII, MIPE5.0, CellTiter-Glo, qHTS, dose response (AID 1347064; cut-off not given, nearly all actives have AC50 up to about 23 µM;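 further: cells exposed to compound for 48 hours before the viability read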); settings: CellTiter-Glo ATP luminescence
[4] = viability loss in pontine glioma line – cell-based, SU-DIPG-XXV, MIPE5.0, CellTiter-Glo, qHTS, dose response (AID 1347065); settings: CellTiter-Glo ATP luminescence;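 further: cells exposed to compound for 48 hours before ATP readout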
[5] = growth inhibition of DIPG cells – cell-based, MIPE5.0 library, qHTS (AID 1347068; cut-off not given, nearly all actives have IC50 up to about 30 µM;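 on IC50: cells exposed to compound for 48 hours before viability readout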); settings: SU-DIPG-XXV viability
[6] = growth inhibition of DIPG cells – cell-based, MIPE4.0 library, CellTiter-Glo luminescence, qHTS (AID 1347066; cut-off not given, nearly all actives have AC50 up to about 30 µM;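 further: cells exposed to compound for 48 hours before readout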); settings: SU-DIPG-VI viability, CellTiter-Glo ATP luminescence
[7] = JHH-DIPG-1 glioma cell viability, MIPE5.0 library, CellTiter-Glo luminescence, qHTS (AID 1347067); settings: JHH-DIPG-1 glioma viability, CellTiter-Glo ATP luminescence;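 further: cells exposed to compound for 48 hours before readout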
[8] = compounds altering HSF1 focus formation in cells – imaging, Selleck Cancer Library (AID 1347162; in the data active means plate-normalised HSF1 focus index below about 0.46); settings: human cells, HSF1 nuclear foci imaging, at 10 µM; SSMD: measured here: HSF1 foci SSMD mean; cell count: measured here: cell number; plate-normalised HSF1 focus index: stronger effect = lower value
[9] = viability loss with induced miR-34 in A549 – imaging, A549 dox-inducible miR-34, nuclei and caspase counts, primary screen (AID 1347080;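 active means compounds whose cell count with miR-34 switched on is under 0.7 times the count with it off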); settings: A549 miR-34 inducible, Hoechst nuclei count, 48 h
[10] = MELAS cybrid and Rieske KO viability enhancers – cell-based, MELAS cybrids, Rieske KO mouse fibroblasts, CellTiter-Glo, primary screen (AID 1508586;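 active means mean z-score across replicates of 1.96 or higher in either the MELAS or the Rieske mutant cell line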;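 further: z relative to plate mean and SD of compound and empty wells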); settings: low glucose

CNc1nccc(-c2cccnc2Oc2cc(C(=O)Nc3cccc(C(F)(F)F)c3)ccc2C)n1
AC50 [1]: 3.72 µM (active) | AC50 [2]: 13.2 µM (active) | AC50 [3]: 5.9 µM (active) | AC50 [4]: 5.9 µM (active) | IC50 [5]: 13.2 µM (active)

CC[C@@H]([C@H](C)O)n1ncn(-c2ccc(N3CCN(c4ccc(OCC5CO[C@@](Cn6cncn6)(c6ccc(F)cc6F)C5)cc4)CC3)cc2)c1=O (some centres not stated)
AC50 [1]: 18.6 µM (active) | AC50 [2]: 14.8 µM (active) | outcome [6]: inactive

N#Cc1ccc(COC[C@H]2O[C@@H](n3c(NCc4ccc(Cl)c(Cl)c4)nc4c(N)ncnc43)[C@H](O)[C@@H]2O)cc1
AC50 [1]: 14.8 µM (active) | AC50 [2]: 2.35 µM (active) | AC50 [4]: 18.6 µM (active) | outcome [6]: inactive | AC50 [7]: 18.6 µM (active)

CC(C)=CCC/C(C)=C/CC/C(C)=C/CSc1ccccc1C(=O)O
outcome [1]: inactive | AC50 [2]: 0.526 µM (active) | outcome [7]: inactive | outcome [5]: inactive | SSMD [8]: 2.56 | cell count [8]: 6790 | plate-normalised HSF1 focus index [8]: 1.15 (inactive)

O=C(Nc1nc2cccc(-c3ccc(CN4CCS(=O)(=O)CC4)cc3)n2n1)C1CC1
AC50 [1]: 14.8 µM (active) | AC50 [2]: 29.6 µM (active) | AC50 [4]: 9.34 µM (active) | fold change ([9]; stronger effect = lower value, cell number ratio, induced over uninduced): 0.924 (inactive) | fold change ([9]; measured here: relative caspase fold change +Dox/-Dox): 0.426 | cell count ([9]; measured here: total cells with miR-34 induction, stronger effect = lower value): 6290 | cell count ([9]; measured here: total cells without miR-34 induction): 6810 | z-score ([10]; MELAS cybrid survival, CellTiter-Glo 48 h, stronger effect = higher value): -0.57 (inactive) | z-score ([10]; Rieske KO mouse fibroblast survival, CellTiter-Glo 72 h): -1.33

O=c1ccn([C@@H]2O[C@H](CO)[C@@H](O)[C@@H]2F)c(=O)[nH]1
outcome [1]: inactive | outcome [2]: inactive | outcome [4]: inactive | outcome [6]: inactive | outcome [7]: inactive | outcome [5]: inactive

CCNC(=O)Nc1ccc(-c2nc3c(c(N4CCOC[C@@H]4C)n2)CCN(C2COC2)C3)cc1
AC50 [1]: 2.95 µM (active) | AC50 [2]: 0.332 µM (active) | AC50 [4]: 1.32 µM (active)

CCC(=C/[C@H](C)C/C=C/C(C)=C/[C@@H](C)C(=O)[C@@H](C)[C@H](O)[C@@H](C)C/C(C)=C/C(=O)O)/C=C/[C@@H]1OC(=O)C=C[C@@H]1C
AC50 [1]: 0.00296 µM (active) | AC50 [2]: 0.0139 µM (active) | AC50 [4]: 0.00209 µM (active) | AC50 [7]: 18.6 µM (active) | IC50 [5]: 0.833 µM (active)

CN(C)CC(=O)N1CCC(c2ccc(NC(=O)c3ncc(C#N)[nH]3)c(C3=CCCCC3)c2)CC1
AC50 [1]: 23.5 µM (active) | AC50 [2]: 20.9 µM (active) | AC50 [4]: 20.9 µM (active) | AC50 [6]: 18.7 µM (active) | outcome [7]: inactive | outcome [5]: inactive

CCOc1cc(C(C)(C)C)ccc1C1=N[C@@](C)(c2ccc(Cl)cc2)[C@@](C)(c2ccc(Cl)cc2)N1C(=O)N1CCN(CC(=O)N2CCOCC2)CC1
AC50 [1]: 11.5 µM (active) | AC50 [3]: 14.5 µM (active) | AC50 [4]: 10.3 µM (active)
